# Test results published in publication PMC8384837, “Expanding the binding specificity for RNA recognition by a PUF domain”.
# Columns and labels:
# Assay in all cases: yeast three-hybrid, YBZ-1, SC-Leu-His + 0.5 mM 3-AT, 4 days
# Details in all cases: tags: N-Gal4 AD-HA kept; label: inside an RPR1-promoter hybrid RNA with tandem MS2 sites; ssRNA
# [1] = target: PUM1 PUF domain R5-MKC (Homo sapiens, UniProt Q14671 828-1176, C1007M;R1008K;Q1011C)
# Summary of the method: (§1)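 The interaction score is the logarithmic change in variant frequency from input to selection. It uses log2, with a pseudocount of 1 for absent variants, and frequencies came from PCR-amplified, Illumina-sequenced repeat regions. The libraries were Pumilio-1 PUF domains randomized at the three base-contacting residues per repeat, co-expressed with matching RNA elements in strain YBZ-1 (LexA–MS2 coat fusion, HIS3 reporter). Plating lasted four days on SC-Leu (input) or SC-Leu-His + 0.5 mM 3-AT (selection).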
# [2] = target: PUM1 PUF domain R4-RFP (Homo sapiens, UniProt Q14671 828-1176, N971R;H972F;Q975P)
# Summary of the method: as §1
# [3] = target: PUM1 PUF domain R3-FCM (Homo sapiens, UniProt Q14671 828-1176, C935F;R936C;Q939M)
# Summary of the method: as §1
sequence,measurement,setting,value
GGCUAGAACUAGUGGAUCCCCCGGCGCCCGGCGGCUCGAGCCCGGGUAAGUGUUAAUAGUCUGCAUGCCGCCGGGCGCCAUGCCUGCAGGUCGACUCUAGAAAACAUG,binding signal,[1],2.53 log2 enrichment (interaction score)
GGCUAGAACUAGUGGAUCCCCCGGCGCCCGGCGGCUCGAGCCCGGGUAAGUGUAUAUAGUCUGCAUGCCGCCGGGCGCCAUGCCUGCAGGUCGACUCUAGAAAACAUG,binding signal,[2],3.26 log2 enrichment (interaction score)
GGCUAGAACUAGUGGAUCCCCCGGCGCCCGGCGGCUCGAGCCCGGGUAAGUGUAAGUAGUCUGCAUGCCGCCGGGCGCCAUGCCUGCAGGUCGACUCUAGAAAACAUG,binding signal,[3],4.3 log2 enrichment (interaction score)
